Measured values from PubChem BioAssay (EPA / NIEHS).
Active and inactive are the calls of the source. How the source made its calls: active means hit-call score of the fitted dose curve at least 0.9, where 1 is the maximum; inactive means score below 0.9.

What follows are compounds tested on E-selectin (Homo sapiens) (UniProt P16581) (assay: BSK_LPS_Eselectin: BioMAP Diversity Plus: LPS Assay for Eselectin Biomarker Activity (AID 2283077)). Settings: primary human HUVEC with PBMC; actives raise or lower the signal.
Protocol: BSK_LPS is a cell-based, multiplexed-readout assay that uses umbilical vein endothelium and peripheral blood mononuclear cells, a human vascular primary cell co-culture, with measurements taken at 24 hours after chemical dosing in a 96-well plate.BSK_LPS_Eselectin is an assay component measured in the BSK_LPS assay. It measures E-selectin antibody related to regulation of gene expression using ELISA technology.Data from the assay component BSK_LPS_Eselectin was analyzed into 1 assay endpoint. This assay endpoint, BSK_LPS_Eselectin, was analyzed with bidirectional fitting relative to DMSO as the negative control and baseline of activity. Using a type of binding reporter, gain or loss-of-signal activity can be used to understand changes in the signaling as they relate to the gene SELE. Furthermore, this assay endpoint can be referred to as a primary readout, because this assay has produced multiple assay endpoints where this one serves a signaling function. To generalize the intended target to other relatable targets, this assay endpoint is annotated to the cell adhesion molecules intended target family, where the subfamily is selectins.
The levels of cell surface (or secreted, indicated by the prefix "s") biomarker endpoints were measured by ELISA. Overt cytotoxicity to cells in confluent adherent cultures (all systems other than the BT system) was assessed by measuring total protein levels using sulforhodamine B (SRB) staining in parallel cultures at the time of biomarker measurements, indicated as SRB endpoints. For proliferation assays for adherent cell types, individual cell types are cultured at sub-confluence and relative cell numbers quantified by SRB staining at time points optimized for each system (48 h: 3C and CASM3C systems; 72 h: BT and HDF3CGF systems; 96 h: SAg system). SRB was performed by staining cells with 0.1% SRB after fixation with 10% TCA and reading wells at 560 nm.Viability and proliferation of PBMC (T cells) was quantified by Alamar Blue reduction for the SAg and BT systems. For PBMC viability (referred to as PBMC Cytotoxicity within the assay endpoint names), cells were plated (75,000/well in a 96-well plate) and then chemical samples added for 1 h before addition of activators, SEB and TSST-1 (20 ng/mL final concentration each). Cells were incubated for 90 h. Then, Alamar Blue (20 uL/well) (Invitrogen, Cat DAL1100) was added for 6 h, and the plates were read with a fluorescence microplate reader at 546/580 nm (excitation/emission). For PBMC proliferation, cells were plated and activated as above but incubated for only 16 h prior to addition of Alamar Blue. Plates were read after 6 h.

Chain of E-selectin (Homo sapiens) (P16581 whole entry, looked up): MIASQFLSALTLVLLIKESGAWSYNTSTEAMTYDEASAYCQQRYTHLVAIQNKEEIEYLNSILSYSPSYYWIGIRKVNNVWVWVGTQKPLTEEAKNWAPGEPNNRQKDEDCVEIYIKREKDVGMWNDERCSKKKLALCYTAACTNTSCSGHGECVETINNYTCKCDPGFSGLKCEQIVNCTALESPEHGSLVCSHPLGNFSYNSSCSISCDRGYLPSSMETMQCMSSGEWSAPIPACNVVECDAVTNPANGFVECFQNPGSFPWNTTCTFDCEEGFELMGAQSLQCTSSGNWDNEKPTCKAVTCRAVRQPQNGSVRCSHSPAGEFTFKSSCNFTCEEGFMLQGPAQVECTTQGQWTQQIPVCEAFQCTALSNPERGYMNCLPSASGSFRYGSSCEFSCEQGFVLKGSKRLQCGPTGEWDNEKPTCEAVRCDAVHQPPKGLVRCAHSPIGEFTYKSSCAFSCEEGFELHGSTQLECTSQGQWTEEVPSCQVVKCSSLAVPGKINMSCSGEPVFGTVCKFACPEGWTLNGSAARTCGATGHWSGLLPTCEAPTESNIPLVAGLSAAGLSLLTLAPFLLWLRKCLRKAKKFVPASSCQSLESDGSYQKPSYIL

SMILES | outcome | AC50
NCCNCCN | inactive | 
COc1cc(C=O)ccc1OC(=O)C(C)C | inactive | 
Nc1cc([N+](=O)[O-])ccc1Cl | inactive | 
CC(=O)/C=C/C1=C(C)CCCC1(C)C | inactive | 
C[C@H]1C[C@@H]2[C@H]([C@@H](O)C[C@@]3(C)[C@H]2CC[C@]3(O)C(=O)CO)[C@@]2(C)C=CC(=O)C=C12 | inactive | 
O=C(O)c1cn(C2CC2)c2cc(N3CCNCC3)c(F)cc2c1=O | inactive | 
CC(C)c1ccc(C(C)C)cc1 |  | 32.1 µM (active)
CC1CCC(C(C)CS)CC1S (stereo not given) |  | 34.6 µM (active)
CC(=O)Nc1ccccc1O | inactive | 
C=C[Si](OCC)(OCC)OCC | inactive | 
O=C(O)c1cn(-c2ccc(F)cc2)c2cc(N3CCNCC3)c(F)cc2c1=O | inactive | 
CCn1c2ccccc2c2cc(N)ccc21 | inactive | 
Cc1ccc(Nc2ccc(O)c3c2C(=O)c2ccccc2C3=O)cc1 | inactive | 
CC(=O)OCCC(C)CC(C)(C)C (stereo not given) | inactive | 
CCCCC(CC)COC(=O)/C=C\C(=O)OCC(CC)CCCC (stereo not given) | inactive | 
CC1COc2ccccc2N1C(=O)C(Cl)Cl (stereo not given) |  | 20 µM (active)
C#C[C@]1(O)CC[C@H]2[C@@H]3CCC4=Cc5oncc5C[C@]4(C)[C@H]3CC[C@@]21C | inactive | 
CCCCC(CC)COCCC#N (stereo not given) | inactive | 
CCCCC/C=C/C=C/C=O |  | 34.1 µM (active)
Cc1ccc2n[nH]nc2c1 | inactive | 

SMILES | outcome | AC50
CC(C)Oc1ccccc1O | inactive | 
CCCCCCCCCCCCCCCCCC(=O)OCC(CC)CCCC (stereo not given) | inactive | 
CCCCCCCCCC=O | inactive | 
COC(=O)c1ccc(C)cc1 | inactive | 
O=C1OC2(c3cc(Br)c(O)c(Br)c3Oc3c2cc(Br)c(O)c3Br)c2c(Cl)c(Cl)c(Cl)c(Cl)c21 |  | 5.71 µM (active)
CC(=O)O[C@]1(C(C)=O)CC[C@H]2[C@@H]3C[C@H](C)C4=CC(=O)CC[C@]4(C)[C@H]3CC[C@@]21C | inactive | 
Cc1cc(C2(c3cc(C)c(O)cc3C)OS(=O)(=O)c3ccccc32)c(C)cc1O | inactive | 
C=C(C)C(=O)O[C@H]1C[C@@H]2CC[C@@]1(C)C2(C)C |  | 29.6 µM (active)
O=C1CCCCCCCCCCCCCCO1 | inactive | 
O=C(O)c1ccc([N+](=O)[O-])cc1 | inactive | 
O=C=NC1CCC(CC2CCC(N=C=O)CC2)CC1 (stereo not given) | inactive | 
C=CCOC(=O)CCC1CCCCC1 | inactive | 
CCC(=O)OCc1ccccc1 | inactive | 
CC(C)(COC(=O)c1ccccc1)COC(=O)c1ccccc1 | inactive | 
c1ccc2sc(SN(C3CCCCC3)C3CCCCC3)nc2c1 | inactive | 
CNC[C@H](O)c1cccc(O)c1 | inactive | 
CCCCCCCCC=O | inactive | 
O=P(c1ccccc1)(c1ccccc1)c1ccccc1 | inactive | 
CC[Si](OC(C)=O)(OC(C)=O)OC(C)=O | inactive | 
CN(CCOc1ccc(CC2SC(=O)NC2=O)cc1)c1ccccn1 (stereo not given) | inactive | 
